Screening results from PubChem.
Rows were chosen to be rich in hits. Some 6.8% of all compounds tested hit in one or more screens of this group.
KB-V1 MDR tox: KB-V1 MDR subline cytotoxicity; KB-V1 MDR cells viability, CellTiter-Glo, 72 h; Potency, µM (titrated, usually from 46.1 µM), actives largely listed as cytotoxic; 400,000 tested, 3.4% active; AID 1347076; also: nearly all actives have a fitted effect of over 60% in size
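Readout: CellTiter-Glo luminescence, 10 min after addition. Cells: KB-V1 MDR subline, 72 h at 37 degrees C with compound. Analysis: corrected, normalized data fitted to concentration-effect curves.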
TSG101-PTAP inh: blocks PTAP/TSG101 interaction to inhibit HIV-1 budding | AID 493005 | 340,000 tested, under 10 active | Fluorescence polarization, FITC-PTAP peptide / Tsg101 binding | Potency, µM (doses to about 115 µM), most hits filed as inhibitors; active = well fitted inhibition curve with a large enough effect in the main read-out, with a control signal flat, not every such curve was filed as active; inconclusive = small, poorly fitted or top-dose-only effect, or effect the other way, or a change in a side signal; inactive = no such curve, though single readings can be large or run the other way
Target sequence (Q99816 whole entry, looked up): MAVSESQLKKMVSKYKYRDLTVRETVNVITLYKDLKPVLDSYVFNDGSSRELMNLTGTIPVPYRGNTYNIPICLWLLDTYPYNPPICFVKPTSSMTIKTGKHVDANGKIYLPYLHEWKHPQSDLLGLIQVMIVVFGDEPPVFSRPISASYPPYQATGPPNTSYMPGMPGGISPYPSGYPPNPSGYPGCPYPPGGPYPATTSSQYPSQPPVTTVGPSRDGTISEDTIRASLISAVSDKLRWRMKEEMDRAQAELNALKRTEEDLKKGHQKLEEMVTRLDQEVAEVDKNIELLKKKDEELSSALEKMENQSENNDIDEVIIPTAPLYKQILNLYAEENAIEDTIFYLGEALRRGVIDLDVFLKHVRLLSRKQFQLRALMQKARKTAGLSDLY
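Compounds were pin-transferred onto Tsg101 binding domain (10 uM final) in HEPES pH 7.5 buffer, then FITC-PTAP peptide was added at 50 nM final. After 20 min at RT, polarization reported peptide displacement across a qHTS concentration series.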
PINK1 modulator: changes PINK1 expression. Potency, µM (titrated, usually from 76.6 µM), actives largely listed as activators. 410,000 tested, 0.2% active. AID 624263. PINK1 immunofluorescence, high-content cytometry, 24 h; active = well fitted activation curve with a large enough effect; inconclusive = small, poorly fitted or top-dose-only effect; cell line not stated here; also: nearly all actives have a fitted effect of over 65% in size
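PINK1 protein level read as immunofluorescence by microplate cytometer in a fixed, stained stable cell line after 24 h exposure to five compound concentrations, with CCCP as control.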
KB-3-1 cytotox: KB-3-1 parental cell cytotoxicity; KB-3-1 viability, CellTiter-Glo ATP luminescence, 72 h; Potency, µM (top dose mostly 46.1 µM), most hits filed as cytotoxic; 400,000 tested, 1.4% active; AID 1347075; also: nearly all actives have a fitted effect of over 60% in size
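Multi-concentration cytotoxicity screen in KB-3-1 cells grown in DMEM lacking phenol red with 10% FBS. After 72 h at 37 °C with compound, ATP-dependent luminescence was recorded.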
SW480 rereplic: induces DNA re-replication in SW480 colon adenocarcinoma cells; SW480 DNA re-replication, Hoechst DNA content imaging, 48 h; Potency, µM (top dose mostly 46.1 µM), actives largely listed as activators; 340,000 tested, 1.8% active; AID 624297; also: nearly all actives have a fitted effect of over 55% in size
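Cells (250 per well) received 23 nL compound or DMSO by pin tool and were kept 48 hr at 37 C, 5% CO2. Nuclei were then stained with Hoechst for 40 min and scanned for DNA content.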
MCF10A rerep: inducers of DNA re-replication in MCF 10A breast cells. MCF 10A DNA re-replication, Hoechst nuclear intensity, 48 h. Potency, µM (top dose mostly 46.1 µM), actives largely listed as activators. 350,000 tested, 2.9% active. AID 624296; also: nearly all actives have a fitted effect of over 50% in size
Each line names hits and unclear results; the compound was inactive in the other large screens; ! = not active in a repeat. Unless noted, calls follow the shape of the dose curve; as a rule, active = well fitted curve in the direction sought with a large enough effect; inconclusive = small, poorly fitted or top-dose-only effect, or another doubt; inactive = no such curve, though single readings can be large; an effect the other way counts as inactive or inconclusive.

N#C/C(C(N)=O)=c1/ccc2c(c1)N1C3=C(CCCC3)CC3CCCCC31N=2 (stereo not drawn)	KB-V1 MDR tox 23.1µM, TSG101-PTAP inh inconclusive, KB-3-1 cytotox inconclusive
Cc1cc2oc(=O)c(CC(=O)NCCc3ccccc3F)c(C)c2c2occ(C(C)(C)C)c12	none (no result: KB-V1 MDR tox, TSG101-PTAP inh, KB-3-1 cytotox, SW480 rereplic, MCF10A rerep)
Cc1ccccc1Cn1nnc2c(=O)[nH]c(C3CCN(C(=O)c4ccccc4Cl)CC3)nc21	none (no result: TSG101-PTAP inh, SW480 rereplic, MCF10A rerep)
CC(C)c1ccc(Nc2c(-c3ccsc3)nc3ccc(Cl)cn23)cc1	none (no result: TSG101-PTAP inh, SW480 rereplic, MCF10A rerep)
COc1ccc(/C=N/NC(=O)c2ccc(CN3C(=O)c4cccc5cccc3c45)cc2)cc1O	MCF10A rerep 16.4µM
COc1ccccc1C(=O)N[C@@H]1c2ccccc2C2(CCN(Cc3ccc4c(c3)OCO4)CC2)[C@H]1O	none (no result: KB-V1 MDR tox, TSG101-PTAP inh, KB-3-1 cytotox, SW480 rereplic, MCF10A rerep)
CCN1C[C@@H]2[C@@H]3C(=O)N(Cc4ccccc4)C(=O)[C@@H]3[C@](Cc3ccccc3)(C1=O)N2C(=O)c1ccc(Cl)c(Cl)c1	KB-V1 MDR tox 18µM, KB-3-1 cytotox inconclusive, MCF10A rerep inconclusive
O=C(/C=C\c1cn(-c2ccccc2)nc1-c1ccc2c(c1)OCCO2)N1CCOCC1	KB-V1 MDR tox inconclusive, MCF10A rerep 18.4µM
CC(=O)c1ccc(Oc2cc(-c3ccccc3)nc(-c3ccccc3)n2)cc1	KB-V1 MDR tox inconclusive, KB-3-1 cytotox inconclusive, SW480 rereplic 20.6µM
COc1ccccc1Nc1nc(N)nc(CSc2nc(C)cc(C)n2)n1	KB-V1 MDR tox 13µM, KB-3-1 cytotox inconclusive
Cc1ccccc1-c1noc(-c2ccc(NCC3CCCO3)c([N+](=O)[O-])c2)n1 (stereo not drawn)	none (no result: TSG101-PTAP inh, SW480 rereplic, MCF10A rerep)
COc1ccc(NC(=O)Cn2cc(S(=O)(=O)N3CCC(C)CC3)c3ccccc3c2=O)cc1Cl	none (no result: TSG101-PTAP inh, SW480 rereplic, MCF10A rerep)
O=C1C[C@H]2C=CCc3cccc(c32)CN1Cc1ccc(Cl)cc1	KB-V1 MDR tox 18.4µM (no result: TSG101-PTAP inh, PINK1 modulator, SW480 rereplic, MCF10A rerep)
COc1ccc(N2C(=O)CC(Sc3ncn[nH]3)C2=O)c(OC)c1 (stereo not drawn)	SW480 rereplic 7.3µM, MCF10A rerep 2.3µM
O=C(N/N=C/c1c[nH]c2ccccc12)c1ccn[nH]1	MCF10A rerep 0.58µM
COc1ccc2nc(NC(=O)Nc3ccccc3OC)sc2c1	KB-V1 MDR tox 4.61µM, KB-3-1 cytotox 5.17µM, SW480 rereplic 2.91µM, MCF10A rerep inconclusive
Cc1cccc(CSc2nc3c(c(-c4cccs4)c2C#N)CN(C)CC3)c1	MCF10A rerep inconclusive
COc1ccc(CNC(=O)C(c2ccc(C)cc2)N(Cc2cccs2)C(=O)c2ccc3c(c2)OCCO3)cc1 (stereo not drawn)	KB-V1 MDR tox 4.61µM, SW480 rereplic inconclusive, MCF10A rerep inconclusive
O=C(NCCc1ccncc1)c1cnn(-c2ncc3c(n2)-c2ccccc2CCC3)c1C1CC1	none (no result: KB-V1 MDR tox, TSG101-PTAP inh, KB-3-1 cytotox, SW480 rereplic, MCF10A rerep)
COc1ccccc1OCc1nnc(-c2ccccc2)o1	none (no result: KB-V1 MDR tox, TSG101-PTAP inh, KB-3-1 cytotox, SW480 rereplic, MCF10A rerep)
CCc1nnc(NC(=O)CSc2nc3cc4c(cc3cc2CC)OCCO4)s1	PINK1 modulator 11µM, MCF10A rerep inconclusive
CC(C)c1ccc(NC(=O)C2CCN(c3ncnc4c3nc3n4CCCCC3)CC2)cc1	SW480 rereplic inconclusive, MCF10A rerep 16µM
COc1ccc(-c2cnc(C)o2)cc1S(=O)(=O)Nc1ccc(C)c(N(C)C)c1	none (no result: TSG101-PTAP inh, SW480 rereplic, MCF10A rerep)
Cc1ccc(NC(=O)Cn2ncn3c(cc4ccccc43)c2=O)cc1C	none (no result: KB-V1 MDR tox, TSG101-PTAP inh, KB-3-1 cytotox, SW480 rereplic, MCF10A rerep)
CN(C)c1ccc(C(=O)/C=C/c2cccnc2)cc1	KB-V1 MDR tox inconclusive, KB-3-1 cytotox 18.4µM, SW480 rereplic inconclusive, MCF10A rerep inconclusive
O=C(COc1ccccc1)N1CCN(c2nnc(-c3ccccc3)c3ccccc23)CC1	KB-V1 MDR tox 4.11µM, KB-3-1 cytotox inconclusive
CCCCCn1c(=O)[nH]c2cc(C(=O)NC(C)CC)ccc2c1=O (stereo not drawn)	none (no result: TSG101-PTAP inh, SW480 rereplic, MCF10A rerep)
CCOC(=O)c1c(C)c(/C=N/Nc2ccccc2)n(C)c1C	MCF10A rerep 11.6µM
CCN1c2ccccc2-c2nc(SCC(=O)NCc3ccc(Cl)cc3)ncc2S1(=O)=O	none (no result: TSG101-PTAP inh, SW480 rereplic, MCF10A rerep)
CNC(=O)c1c(NC(=O)c2ccc(S(=O)(=O)N3CCCCC3C)cc2)sc2c1CCN(C)C2 (stereo not drawn)	SW480 rereplic inconclusive, MCF10A rerep 20.6µM
O=C(N/N=C/c1ccccn1)c1[nH]c2ccc([N+](=O)[O-])cc2c1-c1ccccc1	KB-V1 MDR tox inconclusive, KB-3-1 cytotox 9.2µM, SW480 rereplic inconclusive, MCF10A rerep inconclusive
CC(=O)[C@]1(O)CCC2C3CCC4=CC(=O)CC[C@@]4(C)C3CC[C@]21C (stereo partly drawn)	none (no result: KB-V1 MDR tox, TSG101-PTAP inh, KB-3-1 cytotox, SW480 rereplic, MCF10A rerep)
CCOc1ccc(S(=O)(=O)N2CCC(N3CCN(Cc4ccc(C)cc4)C(=O)C3=O)CC2)cc1	KB-V1 MDR tox inconclusive (no result: TSG101-PTAP inh, SW480 rereplic, MCF10A rerep)
C[C@H](N)C(=O)N[C@@H](C)P(=O)(O)O	none (no result: KB-V1 MDR tox, TSG101-PTAP inh, PINK1 modulator, KB-3-1 cytotox)
Cc1cccc(-n2c(C)nnc2SCC(=O)NC(C)c2ccco2)c1 (stereo not drawn)	none (no result: TSG101-PTAP inh, SW480 rereplic, MCF10A rerep)
Nc1c(C(=O)NCc2ccccc2)sc2nc(N3CCOCC3)c3c(c12)CCCC3	none
